# Results published in PubChem BioAssay AID624352 (Sanford-Burnham Center for Chemical Genomics, 2012).
# Hit rate of the full screen: of about 360,000 compounds, about 2,600 (0.72%) were called active.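 How the source made its calls: active means inhibition of the luminescence signal of 40% or more relative to plate controls, in a single-dose primary screen at 18.75 µM; inactive means the rest.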 Only a selection was taken, and actives are over-represented in it overall.
# Assay: blockers of HIF-2a driven luciferase – luminescence, 786-0 RCC cells, primary screen (AID 624352)
# Conditions: 786-0 RCC cells HIF-2a reporter, overnight, at 18.8 µM, stronger effect = higher value
row,Structure (SMILES),inhibition
1,C=CCn1c(SCC(=O)NC(=O)Cc2ccccc2)nc2ccccc2c1=O,15.8% (inactive)
2,Cc1ccc(OCCCC(=O)Nc2ccc3c(c2)OCCO3)cc1,1.79% (inactive)
3,Cc1cccc(N2Cc3ccccc3C2=NC(=O)c2ccc(Cl)nc2)c1,-92.3% (inactive)
4,C/C(Cc1ccccc1)=N\NC(=O)CNC(=O)c1cccc(Br)c1,14% (inactive)
5,CCc1ccc(-n2c(=S)sc3c(=O)n(-c4ccccc4OC)c(=S)[nH]c32)cc1,8.96% (inactive)
6,Cc1cccc(OCC(=O)OCC(=O)Nc2ccc(Cl)cn2)c1,11.3% (inactive)
7,CC1(C(=O)NS(=O)(=O)C2CC2)CCCN(C(=O)CSc2ccccc2)C1 (centres undefined),6.93% (inactive)
8,COCCn1c(SCC(=O)Nc2ccccc2F)nc2c(c1=O)SCC2,1.2% (inactive)
9,CCN1CCN(C(=O)c2cc3cc4ccc(OC)cc4nc3s2)CC1,-78.9% (inactive)
10,CCc1ccccc1NC(=O)/C(=C/c1ccccc1)c1ccccc1,2.55% (inactive)
11,COC(=O)CCNc1ccc2c(c1)OCCO2,42% (active)
12,OCCCNc1nccc(-c2cc(Nc3cccc(Cl)c3)ncn2)n1,-18.5% (inactive)
13,O=S(=O)(NCc1ccccn1)c1ccc(Br)s1,-3.82% (inactive)
14,C=CCn1c(SCCOc2ccc(OC)cc2)nnc1C(NC(=O)c1ccc(OC)cc1)C(C)C (centres undefined),26.4% (inactive)
15,CC1=NC2(CCCc3c2no[n+]3[O-])N(O)C1(C)C (centres undefined),-5.63% (inactive)
16,O=c1c2ccccc2cnn1Cc1n[nH]c(=S)n1-c1ccccc1F,13.1% (inactive)
17,O=c1oc2ccccc2cc1-c1cn(-c2ccccc2)c(=S)[nH]1,73.6% (active)
18,COc1ccc(OC)c(-c2c(=O)n(OCc3ccccc3Br)c3ccccc3[n+]2[O-])c1,23.8% (inactive)
19,CCN1CCC(O)(/C=C/c2ccc(C)cc2)C(C(=O)/C=C/c2ccc(C)cc2)C1 (centres undefined),66.8% (active)
20,Cc1ccc(CCCOC(=O)C[N+]2(C)CCCCC2)cc1,1.23% (inactive)
21,N#C/C(=C(\O)C(F)(F)F)c1nnc2n1CCCCC2,19.1% (inactive)
22,O=C(CCS(=O)(=O)c1ccccc1)NC1CCCC1,-146% (inactive)

row,Structure (SMILES),inhibition
1,CC(=O)Nc1ccc(NC(=O)CC2CCCC2)cc1,-38.5% (inactive)
2,CCc1ccccc1N(CC(=O)NCCSCc1ccco1)S(C)(=O)=O,11.4% (inactive)
3,COc1ccnc(Oc2ccccc2)n1,-5.97% (inactive)
4,COc1ccc(S(=O)(=O)N2C[C@H]3CON(C)[C@H]3C[C@H]2c2cccc(Br)c2)cc1,6% (inactive)
5,NS(=O)(=O)c1cc(Cl)c(Cl)c(S(N)(=O)=O)c1,-2.27% (inactive)
6,CN(C)CCn1c2c(c(SCC(=O)NCc3ccccc3)nc1=O)CCC2,11.3% (inactive)
7,CC(C)OCCCNC(=O)CNC(=O)c1cccs1,-6.91% (inactive)
8,O=C(Nc1ccccc1C(=O)O)c1cc(S(=O)(=O)N2CCCCC2)cs1,-9.72% (inactive)
9,CN(Cc1cccs1)C(=O)CN1C(=O)c2ccccc2S1(=O)=O,-66.1% (inactive)
10,O=C(O)CCn1c(O)c(C=C2N=c3ccccc3=N2)sc1=S,48.3% (active)
11,Cc1c(CCC(=O)O)c(=O)oc2c(C)c(OCc3ccccc3Cl)ccc12,44.6% (active)
12,CCN(CC(=O)Nc1c(F)cccc1F)C(=O)c1ccc(-c2ccc(C(C)=O)cc2)o1,-53.4% (inactive)
13,CC1(C(=O)Nc2ccc3c(c2)OCCO3)CN(S(C)(=O)=O)CC(=O)N1Cc1cccc(F)c1 (centres undefined),11.6% (inactive)
14,CCCSC(=S)NC1CCS(=O)(=O)C1 (centres undefined),41.3% (active)
15,CCOc1cc(/C=C(/C#N)c2ccc(Cl)cc2)cc(Cl)c1OCC(=O)O,91.8% (active)
16,Cc1ccc2nc(-c3ccccc3)c(CC3CCCCC3)n2c1,-173% (inactive)
17,COc1ccc(Br)cc1S(=O)(=O)N1CCN=C1C,13.2% (inactive)
18,O=C(NCc1cccnc1)C12CC3CC(CC(C3)C1)C2,21.4% (inactive)
19,COCCN(C(=O)CCC(=O)Nc1ccccn1)C(C(=O)NCCC(C)C)c1ccc(OC)cc1 (centres undefined),12.7% (inactive)
20,CC(C)(C)OC(=O)N/N=C/c1ccc(C(=O)O)cc1,4.48% (inactive)
21,COc1cccc(C(NC(C)=O)c2nc(-c3cnc4ccccc4c3)cs2)c1 (centres undefined),-32.9% (inactive)
22,CCN(CC)CCCC(C)n1c2nc(=O)[nH]c(=O)c-2nc2cc(Cl)ccc21 (centres undefined),70.8% (active)

row,Structure (SMILES),inhibition
1,COc1cccc2c(O)cc(=O)n(C)c12,19.6% (inactive)
2,COc1ccc(-c2cnc3c(c2)C(=O)N([C@H](C)CO)C[C@@H](C)[C@H](CN(C)Cc2ccccc2)O3)cc1,-3.08% (inactive)
3,Cc1ccc(NC(=O)COC(=O)CN2CCCCCC2=O)c(C)c1,11.4% (inactive)
4,O=C(CN1C(=O)c2ccccc2S1(=O)=O)N1CCc2ccccc21,82.3% (active)
5,Cc1ccc(CS(=O)(=O)c2ncc(Cl)c(C(=O)Nc3nnc(C)s3)n2)cc1,94.4% (active)
6,Cn1c(=O)cc(SCC(=O)N2CCN(C(=O)c3ccco3)CC2)c2ccccc21,-11.7% (inactive)
7,CC(C)C(C(=O)NC1CCCCC1)N(CC1CCCO1)C(=O)CNS(=O)(=O)c1ccc(F)cc1 (centres undefined),12.1% (inactive)
8,COc1cc(C(O)c2nc(-c3cccc(C(=O)O)c3)cs2)ccc1F (centres undefined),-9.8% (inactive)
9,CC(=O)OCC1(O)CC23CCC4c5ccoc5CCC4(C)C2CCC1C3 (centres undefined),7.41% (inactive)
10,O=C(CS(=O)(=O)Cc1ccccc1)Nc1cccnc1,-1.93% (inactive)
11,Cc1cccc(-n2ncc(Cl)c(Cl)c2=O)c1,84.5% (active)
12,COc1ccc(NC(=O)CN2C(=O)COc3ccc(S(=O)(=O)N4CCOCC4)cc32)cc1,-0.73% (inactive)
13,O=C(CC1SC(=Nc2ccccc2)N(Cc2ccccn2)C1=O)Nc1cccc(Cl)c1 (centres undefined),-84.7% (inactive)
14,CC1CCCCC1NC(=O)/C(C#N)=C/C=C/c1ccccc1[N+](=O)[O-] (centres undefined),79.7% (active)
15,N#Cc1cccc(NC(=O)COC(=O)c2ccccc2C(=O)c2ccc(Cl)c([N+](=O)[O-])c2)c1,94.8% (active)
16,COc1cc(OC)c(C2=NOC(C(=O)Nc3c(C)n(C)n(-c4ccccc4)c3=O)C2)cc1Cl (centres undefined),11.3% (inactive)
17,O=C(Cc1ccc(Cl)cc1)NCc1nc(-c2ccccc2)no1,8.68% (inactive)
18,CO/N=C/CC(=O)c1ccc(OC)cc1,-11.6% (inactive)
19,CC(C)[C@H](NC(=O)c1ccccc1F)C(=O)Nc1cccc(S(=O)(=O)N2CCOCC2)c1,6.68% (inactive)
20,Cc1cc(CNC(=O)C2CCC(=O)N(CCc3ccc(Cl)cc3)C2)no1 (centres undefined),-9.67% (inactive)
